# The full data set covers some 21,000 targets. This sample favours those with the largest changes.
# Compound: Cc1cc(ccc1-c1ccccc1)C(=O)N1CCCN(CC1)C(=O)CCl [compound 10]
# Assay: probe-labelled cysteine peptide fold change vs DMSO (competition) (log2 fold change); higher = less target engagement (more negative = stronger competition)
# Details: 10 µM; THP-1; incubation time: 4 h
# 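Also: competitive profiling in live THP-1 cells: cysteine peptides tagged with an iodoacetamide desthiobiotin (IA-DTB) probe, intensity after compound treatment relative to DMSO-treated cells.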
# Sequence of UniProt Q9UBQ7 (Q9UBQ7 whole entry, looked up): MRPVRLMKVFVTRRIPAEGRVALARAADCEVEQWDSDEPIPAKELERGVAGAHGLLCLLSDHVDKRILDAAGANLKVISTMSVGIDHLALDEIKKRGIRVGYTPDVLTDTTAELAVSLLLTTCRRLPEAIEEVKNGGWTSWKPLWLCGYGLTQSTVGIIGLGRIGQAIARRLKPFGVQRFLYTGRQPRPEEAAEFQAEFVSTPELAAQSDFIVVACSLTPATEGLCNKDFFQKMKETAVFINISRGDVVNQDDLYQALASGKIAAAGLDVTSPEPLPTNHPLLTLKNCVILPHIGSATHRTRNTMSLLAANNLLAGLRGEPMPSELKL
# Sequence of UniProt P57764 (P57764 whole entry, looked up): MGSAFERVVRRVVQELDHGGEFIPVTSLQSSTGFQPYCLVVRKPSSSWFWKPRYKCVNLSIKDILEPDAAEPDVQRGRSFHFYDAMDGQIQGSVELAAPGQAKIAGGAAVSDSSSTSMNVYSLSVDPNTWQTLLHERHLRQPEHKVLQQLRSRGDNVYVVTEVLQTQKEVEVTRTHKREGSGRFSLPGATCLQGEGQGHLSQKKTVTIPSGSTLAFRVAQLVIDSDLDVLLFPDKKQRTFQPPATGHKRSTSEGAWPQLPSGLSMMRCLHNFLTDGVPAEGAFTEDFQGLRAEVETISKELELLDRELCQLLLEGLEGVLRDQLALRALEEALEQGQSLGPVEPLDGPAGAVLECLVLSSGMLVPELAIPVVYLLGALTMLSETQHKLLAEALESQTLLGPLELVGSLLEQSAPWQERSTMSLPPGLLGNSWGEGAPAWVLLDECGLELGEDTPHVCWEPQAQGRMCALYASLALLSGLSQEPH
# Sequence of UniProt P0DPI2 (P0DPI2 whole entry, looked up): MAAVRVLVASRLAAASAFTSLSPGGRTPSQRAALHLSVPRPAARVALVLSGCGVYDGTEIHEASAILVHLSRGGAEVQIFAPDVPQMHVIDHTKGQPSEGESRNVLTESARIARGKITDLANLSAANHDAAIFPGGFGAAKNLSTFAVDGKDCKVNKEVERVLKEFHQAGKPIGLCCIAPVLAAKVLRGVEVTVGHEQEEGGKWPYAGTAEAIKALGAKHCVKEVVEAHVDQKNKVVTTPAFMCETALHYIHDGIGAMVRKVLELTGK
# Sequence of UniProt Q13439 (Q13439 whole entry, looked up): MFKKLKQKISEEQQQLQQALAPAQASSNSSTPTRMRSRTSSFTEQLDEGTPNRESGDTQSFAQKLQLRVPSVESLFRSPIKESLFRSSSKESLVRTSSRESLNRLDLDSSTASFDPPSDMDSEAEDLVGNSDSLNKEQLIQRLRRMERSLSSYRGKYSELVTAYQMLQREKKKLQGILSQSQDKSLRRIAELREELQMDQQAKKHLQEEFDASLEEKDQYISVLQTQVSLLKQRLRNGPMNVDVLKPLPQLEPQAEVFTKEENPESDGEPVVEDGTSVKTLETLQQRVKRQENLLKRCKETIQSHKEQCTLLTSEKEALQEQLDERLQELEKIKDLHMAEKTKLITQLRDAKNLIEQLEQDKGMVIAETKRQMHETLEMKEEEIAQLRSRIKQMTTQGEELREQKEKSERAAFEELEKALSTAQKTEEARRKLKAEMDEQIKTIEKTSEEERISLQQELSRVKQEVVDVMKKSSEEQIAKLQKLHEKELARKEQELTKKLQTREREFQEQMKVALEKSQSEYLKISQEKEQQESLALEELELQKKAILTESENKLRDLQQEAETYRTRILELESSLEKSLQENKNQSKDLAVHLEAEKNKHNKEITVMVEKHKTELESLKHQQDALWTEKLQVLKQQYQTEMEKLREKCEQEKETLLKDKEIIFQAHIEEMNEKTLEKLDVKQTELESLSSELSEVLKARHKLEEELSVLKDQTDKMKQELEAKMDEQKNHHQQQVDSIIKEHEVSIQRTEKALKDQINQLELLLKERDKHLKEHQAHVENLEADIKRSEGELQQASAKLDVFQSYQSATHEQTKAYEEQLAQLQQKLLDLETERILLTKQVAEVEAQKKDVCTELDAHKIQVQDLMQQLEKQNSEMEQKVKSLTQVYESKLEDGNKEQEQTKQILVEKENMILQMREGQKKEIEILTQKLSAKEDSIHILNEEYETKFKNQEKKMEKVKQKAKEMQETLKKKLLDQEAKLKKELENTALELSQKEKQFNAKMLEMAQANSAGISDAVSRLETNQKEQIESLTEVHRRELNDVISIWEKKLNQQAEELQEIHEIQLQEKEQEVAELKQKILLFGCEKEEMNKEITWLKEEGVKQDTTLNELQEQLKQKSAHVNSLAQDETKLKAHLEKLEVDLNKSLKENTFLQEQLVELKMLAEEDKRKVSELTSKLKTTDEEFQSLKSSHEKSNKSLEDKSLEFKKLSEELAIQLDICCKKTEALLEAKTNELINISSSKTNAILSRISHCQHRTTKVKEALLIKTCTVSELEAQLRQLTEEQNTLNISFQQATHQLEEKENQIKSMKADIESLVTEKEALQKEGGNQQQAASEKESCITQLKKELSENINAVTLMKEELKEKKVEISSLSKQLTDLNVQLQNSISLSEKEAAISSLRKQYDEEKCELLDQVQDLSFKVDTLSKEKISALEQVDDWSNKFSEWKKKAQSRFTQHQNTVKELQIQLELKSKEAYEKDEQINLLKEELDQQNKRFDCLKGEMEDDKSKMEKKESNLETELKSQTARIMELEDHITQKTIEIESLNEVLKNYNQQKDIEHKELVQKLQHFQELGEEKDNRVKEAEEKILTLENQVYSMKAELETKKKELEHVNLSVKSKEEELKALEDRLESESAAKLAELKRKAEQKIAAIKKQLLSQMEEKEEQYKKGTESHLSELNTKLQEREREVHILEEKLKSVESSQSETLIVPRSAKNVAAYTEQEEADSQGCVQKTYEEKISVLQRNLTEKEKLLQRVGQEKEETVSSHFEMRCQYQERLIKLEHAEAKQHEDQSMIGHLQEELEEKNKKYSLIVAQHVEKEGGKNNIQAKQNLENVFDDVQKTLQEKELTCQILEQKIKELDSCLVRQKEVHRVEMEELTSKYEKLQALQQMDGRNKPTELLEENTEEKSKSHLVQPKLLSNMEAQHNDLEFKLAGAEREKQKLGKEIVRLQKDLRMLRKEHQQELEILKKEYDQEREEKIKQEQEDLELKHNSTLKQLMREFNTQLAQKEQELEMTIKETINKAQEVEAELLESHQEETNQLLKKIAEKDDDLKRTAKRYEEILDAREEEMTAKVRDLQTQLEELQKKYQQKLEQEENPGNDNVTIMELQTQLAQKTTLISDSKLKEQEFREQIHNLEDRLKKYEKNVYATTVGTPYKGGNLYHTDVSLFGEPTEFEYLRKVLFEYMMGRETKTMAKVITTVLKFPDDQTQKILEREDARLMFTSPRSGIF
# Sequence of UniProt O75487 (O75487 whole entry, looked up): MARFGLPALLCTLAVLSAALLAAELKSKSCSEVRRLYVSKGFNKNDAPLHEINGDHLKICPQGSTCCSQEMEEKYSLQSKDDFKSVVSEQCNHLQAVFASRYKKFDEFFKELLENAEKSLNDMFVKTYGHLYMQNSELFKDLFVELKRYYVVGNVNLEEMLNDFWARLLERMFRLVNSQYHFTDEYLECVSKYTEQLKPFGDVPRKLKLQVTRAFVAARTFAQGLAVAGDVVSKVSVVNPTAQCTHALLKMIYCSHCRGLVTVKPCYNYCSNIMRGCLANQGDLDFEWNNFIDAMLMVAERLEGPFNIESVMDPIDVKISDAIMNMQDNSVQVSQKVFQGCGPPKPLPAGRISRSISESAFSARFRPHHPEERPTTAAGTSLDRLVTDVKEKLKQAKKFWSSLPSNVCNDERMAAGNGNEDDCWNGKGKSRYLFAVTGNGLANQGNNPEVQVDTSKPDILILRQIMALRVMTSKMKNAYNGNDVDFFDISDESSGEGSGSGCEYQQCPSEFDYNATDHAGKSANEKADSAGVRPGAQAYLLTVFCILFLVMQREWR
# Sequence of UniProt P48507 (P48507 whole entry, looked up): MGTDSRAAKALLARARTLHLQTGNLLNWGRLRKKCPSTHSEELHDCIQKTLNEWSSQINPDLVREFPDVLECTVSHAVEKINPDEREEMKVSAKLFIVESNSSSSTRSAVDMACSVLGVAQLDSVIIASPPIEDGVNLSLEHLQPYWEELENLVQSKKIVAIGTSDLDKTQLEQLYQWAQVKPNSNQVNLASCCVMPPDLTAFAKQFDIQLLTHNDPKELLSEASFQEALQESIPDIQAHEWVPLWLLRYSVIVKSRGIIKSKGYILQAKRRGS
# Sequence of UniProt P04899 (P04899 whole entry, looked up): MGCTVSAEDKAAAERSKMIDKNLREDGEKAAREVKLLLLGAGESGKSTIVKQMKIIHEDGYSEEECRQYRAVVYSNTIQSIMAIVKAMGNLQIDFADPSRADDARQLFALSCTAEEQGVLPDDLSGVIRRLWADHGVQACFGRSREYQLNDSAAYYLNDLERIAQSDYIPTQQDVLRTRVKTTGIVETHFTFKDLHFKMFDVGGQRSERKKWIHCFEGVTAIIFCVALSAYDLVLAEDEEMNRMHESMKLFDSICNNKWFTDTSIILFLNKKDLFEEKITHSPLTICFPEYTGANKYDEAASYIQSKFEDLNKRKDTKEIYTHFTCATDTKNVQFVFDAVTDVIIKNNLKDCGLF
# Sequence of UniProt Q14192 (Q14192 whole entry, looked up): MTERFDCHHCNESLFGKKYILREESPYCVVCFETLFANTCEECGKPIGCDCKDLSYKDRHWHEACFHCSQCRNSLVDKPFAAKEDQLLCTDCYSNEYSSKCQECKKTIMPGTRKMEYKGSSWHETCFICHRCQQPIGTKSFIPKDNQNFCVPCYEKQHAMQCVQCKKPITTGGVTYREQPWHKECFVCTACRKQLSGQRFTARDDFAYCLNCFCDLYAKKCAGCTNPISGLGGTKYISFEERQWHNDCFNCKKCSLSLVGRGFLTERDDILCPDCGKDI
# Sequence of UniProt Q9BSH5 (Q9BSH5 whole entry, looked up): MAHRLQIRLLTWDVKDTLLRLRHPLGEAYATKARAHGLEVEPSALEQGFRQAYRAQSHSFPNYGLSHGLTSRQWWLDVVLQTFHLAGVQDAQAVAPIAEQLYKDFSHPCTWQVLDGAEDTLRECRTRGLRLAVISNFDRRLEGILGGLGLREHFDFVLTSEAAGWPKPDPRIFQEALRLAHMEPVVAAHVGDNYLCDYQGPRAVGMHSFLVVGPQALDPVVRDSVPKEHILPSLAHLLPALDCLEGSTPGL
row,Target,probe-labelled cysteine peptide fold change
1,GEMIN5_Q8TEQ6_82_VSGFTFSHHPGQYNLCATSSDDGTVK (UniProt Q8TEQ6),0.193
2,FKBP8_Q14318_274_CLNNLAASQLK (UniProt Q14318),0.0653
3,GSDMD_P57764_38_RVVQELDHGGEFIPVTSLQSSTGFQPYCLVVR (UniProt P57764),0.275
4,GTF2B_Q00403_34+37_AGDMICPECGLVVGDR (UniProt Q00403),0.105
5,GSK3B_P49841_335_LTPLEACAHSFFDELRDPNVK (UniProt P49841),0.133
6,GNAI2_P04899_326_EIYTHFTCATDTK (UniProt P04899),0.0663
7,GDAP2_Q9NXN4_148_TAAESSLYSCYR (UniProt Q9NXN4),-0.0153
8,GPC4_O75487_341_VFQGCGPPK (UniProt O75487),-0.24
9,GATD1_Q8NB37_94_YHALLIPSCPGALTDLASSGSLAR (UniProt Q8NB37),0.0159
10,HDHD3_Q9BSH5_109_DFSHPCTWQVLDGAEDTLR (UniProt Q9BSH5),-0.47
11,FSCN1_Q16658_226_VAFRDCEGR (UniProt Q16658),-0.244
12,GFPT1_Q06210_264_VDSTTCLFPVEEK (UniProt Q06210),-0.0167
13,FGR_P09769_415_LIKDDEYNPCQGSK (UniProt P09769),-0.148
14,GTF3C5_Q9Y5Q8_75_DPYCHPVCANR (UniProt Q9Y5Q8),0.121
15,GOLGA4_Q13439_1085_ILLFGCEK (UniProt Q13439),-0.11
16,GCLM_P48507_35+46_CPSTHSEELHDCIQK (UniProt P48507),-0.112
17,GATD3B_A0A0B4J2D5_177_EFHQAGKPIGLCCIAPVLAAK<|>GATD3A_P0DPI2_177_EFHQAGKPIGLCCIAPVLAAK (UniProt P0DPI2),-0.563
18,FOS_P01100_204_EKLEFILAAHRPACK (UniProt P01100),0.0955
19,HERC4_Q5GLZ8_58+60_HTVFVLDDGTVYTCGCNDLGQLGHEK (UniProt Q5GLZ8),-0.0133
20,GSTP1_P09211_102_DQQEAALVDMVNDGVEDLRCK (UniProt P09211),0.0332
21,GRHPR_Q9UBQ7_29_AADCEVEQWDSDEPIPAK (UniProt Q9UBQ7),-0.563
22,HERC2_O95714_1201_ERDDHEELAWPGIMESFFTGQNCR (UniProt O95714),-0.0998
23,FHL2_Q14192_275_GFLTERDDILCPDCGK (UniProt Q14192),0.0254
24,HDDC3_Q8N4P3_133_CTPEGWSEHR (UniProt Q8N4P3),0.13
25,HDAC10_Q969S8_23_LLWDDPECEIERPER (UniProt Q969S8),-0.294
26,GFI1_Q99684_155_GAGLGLFCEPAPEPGHPAALYGPK (UniProt Q99684),-0.225
27,GSPT1_P15170_464_TAGTICLETFK (UniProt P15170),0.00954
